For 5 molecules, normalized growth results are on record in PubChem BioAssay AID1159580 (chemical genetic matrix, 2015).

The assay can be described thus: chemical genetic growth profiling, strain panel (AID 1159580).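 Also: tested at 20 µM; growth read once vehicle control cultures reached saturation at 30 °C; 1 = growth at the plate median or of vehicle wells; lower values mean less growth of the strain.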 The settings on record: growth OD.
Where [1] appears, read: S. cerevisiae deletion strains, locus YAL040C, strain CLN3, active compounds read low.
Setting [2] is: S. cerevisiae deletion strains, locus YCL061C, strain MRC1 (second series), active compounds read low.
Where [3] appears, read: S. cerevisiae deletion strains, locus YER002W, strain NOP16, active compounds read low.
[4] abbreviates: S. cerevisiae deletion strains, locus YGR078C, strain PAC10, active compounds read low.
Where [5] appears, read: S. cerevisiae deletion strains, locus YMR263W, strain SAP30, active compounds read low.
Setting [6] is: S. cerevisiae deletion strains, locus YMR307W, strain GAS1, active compounds read low.
Where [7] appears, read: S. cerevisiae deletion strains, locus YNL175C, strain NOP13, active compounds read low.
Setting [8] is: S. cerevisiae deletion strains, locus YNL197C, strain WHI3, active compounds read low.
[9] abbreviates: S. cerevisiae deletion strains, locus YNL224C, strain SQS1, active compounds read low.
[10] abbreviates: S. cerevisiae deletion strains, locus YOR083W, strain WHI5 (second series), active compounds read low.
Setting [11] is: S. cerevisiae deletion strains, locus YPL055C, strain LGE1, active compounds read low.
Setting [12] is: S. cerevisiae deletion strains, locus YAL013W, strain DEP1, active compounds read low.
[13] abbreviates: S. cerevisiae deletion strains, locus YBR229C, strain ROT2, active compounds read low.
Setting [14] is: S. cerevisiae deletion strains, locus YDL101C, strain DUN1, active compounds read low.
The mark [15] stands for this setting: S. cerevisiae deletion strains, locus YDR150W, strain NUM1, active compounds read low.
Where [16] appears, read: S. cerevisiae deletion strains, locus YEL061C, strain CIN8, active compounds read low.
[17] abbreviates: S. cerevisiae deletion strains, locus YHR030C, strain SLT2, active compounds read low.
Setting [18] is: S. cerevisiae deletion strains, locus YHR087W, strain rtc3, active compounds read low.
The mark [19] stands for this setting: S. cerevisiae deletion strains, locus YJR043C, strain POL32, active compounds read low.
[20] abbreviates: S. cerevisiae deletion strains, locus YJR075W, strain HOC1, active compounds read low.
Setting [21] is: S. cerevisiae deletion strains, locus YLR039C, strain RIC1, active compounds read low.
[22] abbreviates: S. cerevisiae deletion strains, locus YLR058C, strain SHM2 (second series), active compounds read low.
Setting [23] is: S. cerevisiae deletion strains, locus YLR085C, strain ARP6, active compounds read low.
Setting [24] is: S. cerevisiae deletion strains, locus YLR262C, strain YPT6, active compounds read low.
The mark [25] stands for this setting: S. cerevisiae deletion strains, locus YML094W, strain GIM5, active compounds read low.
[26] abbreviates: S. cerevisiae deletion strains, locus YMR219W, strain ESC1, active compounds read low.
[27] abbreviates: S. cerevisiae deletion strains, locus YNL153C, strain GIM3, active compounds read low.
Where [28] appears, read: S. cerevisiae deletion strains, locus YNL298W, strain CLA4 (second series), active compounds read low.
Where [29] appears, read: S. cerevisiae deletion strains, locus YNL322C, strain KRE1, active compounds read low.
[30] abbreviates: S. cerevisiae deletion strains, locus YNR030W, strain Alg12, active compounds read low.
Where [31] appears, read: S. cerevisiae deletion strains, locus YPL241C, strain CIN2, active compounds read low.
[32] abbreviates: S. cerevisiae deletion strains, locus YPR135W, strain CTF4, active compounds read low.
Setting [33] is: S. cerevisiae strains, strain wild type, active compounds read low.
The mark [34] stands for this setting: S. cerevisiae deletion strains, locus YDL134C, strain PPH21, active compounds read low.
[35] abbreviates: S. cerevisiae deletion strains, locus YNL128W, strain TEP1, active compounds read low.
Setting [36] is: S. cerevisiae deletion strains, locus YOL006C, strain TOP1, active compounds read low.

Each structure is given as a SMILES string. Out of some 5,500 compounds screened, about 2,000 (36%) were called active. Roughly 18% stayed inconclusive and do not appear here. The list shows a part of the results. Unmarked numbers belong to inactive results. Rule as the data show it: active = normalized growth mostly below about 0.91 (no sharp cut-off); inconclusive = no clear call, values can overlap the other calls; inactive = mostly above about 0.92.

On to `COc1ccccc1N1CCN(CCCCNC(=O)c2ccc3ccccc3c2)CC1`, for which the normalized growth is, setting by setting: under setting [1], 0.951; under setting [2], 0.988; (S. cerevisiae deletion strains, locus YDR363W, strain ESC2, active compounds read low) 1.03; under setting [3], 0.996; under setting [4], 0.981; under setting [5], 0.978. Further, the normalized growth reads like this: under setting [6], 0.995; under setting [7], 1.03; under setting [8], 1.01; under setting [9], 0.983; under setting [10], 1.06; under setting [11], 0.999.

For the molecule `COc1ccccc1C1CCN(Cc2ccc3ccccc3c2)CC1`, the normalized growth under setting [12] was 0.981; the normalized growth under setting [13] was 0.965; the normalized growth under setting [14] is 0.973; the normalized growth under setting [15] is 1; the normalized growth under setting [16] was 0.915; the normalized growth under setting [4] was 0.986. Besides, the normalized growth reads like this: under setting [17], 0.529 (active); under setting [18], 0.987; under setting [19], 1.01; under setting [20], 0.99; under setting [21], 0.98; under setting [22], 0.985. The normalized growth under setting [23] is 0.91; the normalized growth under setting [24] is 0.904; the normalized growth under setting [25] was 0.885; the normalized growth under setting [26] was 1; the normalized growth under setting [5] is 1.01; the normalized growth under setting [27] is 0.962. Besides, the normalized growth is 0.888 under setting [28]; 0.989 under setting [29]; 0.963 under setting [30]; 1.02 under setting [11]; 0.911 under setting [31]; 0.773 under setting [32]. The normalized growth under setting [33] was 0.885 (active).

Turning to `COc1ccccc1C1CCN(C(=O)c2ccc(F)cc2)CC1`, the normalized growth is 0.981 under setting [12]; 0.986 under setting [13]; 0.989 (S. cerevisiae deletion strains, locus YCL061C, strain MRC1, active compounds read low); 0.994 under setting [14]; 0.983 under setting [34]; 0.988 under setting [15]. The normalized growth under setting [16] was 0.965; the normalized growth under setting [4] was 0.982; the normalized growth under setting [17] was 0.754; the normalized growth under setting [18] was 1.01; the normalized growth under setting [19] is 0.987; the normalized growth under setting [20] was 1. The normalized growth was 1.03 under setting [21]; 0.981 under setting [22]; 0.901 under setting [23]; 1.01 under setting [24]; 0.944 under setting [25]; 0.976 under setting [26]. The normalized growth was 0.994 under setting [5]; 0.986 under setting [35]; 0.989 under setting [27]; 0.982 under setting [28]; 0.978 under setting [29]; 0.967 under setting [30]. Also, the normalized growth by setting is: under setting [36], 0.852; under setting [11], 0.926; under setting [32], 0.975.

In the case of `Nc1cc(Cl)c(NC2=NCCN2)c(Cl)c1`, the normalized growth under setting [1] is 0.982; the normalized growth under setting [2] is 1; the normalized growth under setting [3] was 1; the normalized growth (S. cerevisiae deletion strains, locus YGR229C, strain SMI1, active compounds read low) was 1.01; the normalized growth under setting [20] is 0.998; the normalized growth under setting [35] was 1. For the same molecule, the normalized growth by setting is: under setting [27], 0.987; under setting [7], 1.02; under setting [8], 1; under setting [9], 1.02; under setting [10], 1.04; under setting [31], 1.

On to `CNC(=S)NN=C(N)c1ccccn1`, for which the normalized growth under setting [12] was 1.02; the normalized growth under setting [13] was 1.02; the normalized growth under setting [14] is 0.972; the normalized growth under setting [34] is 0.963; the normalized growth under setting [15] is 1.04; the normalized growth under setting [16] was 0.93. The normalized growth was 1.01 under setting [4]; 0.786 under setting [17]; 1.05 under setting [18]; 1.01 (S. cerevisiae deletion strains, locus YJL187C, strain SWE1, active compounds read low); 1.01 under setting [19]; 1.01 under setting [20]. Moreover, the normalized growth was 0.521 (active) (S. cerevisiae deletion strains, locus YKL190W, strain CNB1, active compounds read low); 0.519 (active) under setting [21]; 1.01 under setting [22]; 0.484 (active) under setting [23]; 0.698 (active) under setting [24]; 0.831 (active) under setting [25]. Besides, the normalized growth under setting [26] is 1.01; the normalized growth under setting [5] is 1.01; the normalized growth under setting [6] is 0.525 (active); the normalized growth under setting [27] is 0.989; the normalized growth under setting [28] is 0.75 (active); the normalized growth under setting [29] is 1.04. Besides, the normalized growth was 0.669 (active) under setting [30]; 0.167 (active) under setting [36]; 1.03 under setting [11]; 0.682 (active) under setting [31]; 0.7 under setting [32]; 0.64 (active) under setting [33].
